Assay [1] in a line: small molecules captured by biotinylated probe aFSTL3 – biochemical, small-molecule microarray, fluorescence 635/667, stem cell growth factor project, primary screen (AID 1064).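 Also: measures binding of the biotinylated anti-FSTL3 antibody to printed compounds.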 The note with it: higher = more signal.
Assay [2] is described as follows: binders from COS7 lysate, DM2A8 probe, primary screen, torsin A project, cell lysate, small-molecule microarray, fluorescence 635/667 (AID 1065). The conditions noted are these: higher = more signal, COS7 lysate expressing mutant human TOR1A.
Assay [3] in a line: small molecules captured by biotinylated probe aFGF2 – biochemical, small-molecule microarray, fluorescence 635/667, stem cell growth factor project, primary screen (AID 1067).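 Also: measures binding of biotinylated aFGF2 protein to printed compounds on slides; z-score merges feature fluorescence and signal-to-noise across triplicate slides.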 The conditions noted are these: higher = more signal.
The nature of assay [4]: small molecules captured by biotinylated probe aFGF10 – biochemical, small-molecule microarray, fluorescence 635/667, stem cell growth factor project, primary screen (AID 1071).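 Also: score merges 667 nm spot intensity and signal to noise from triplicate slides.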 The conditions noted are these: higher = more signal.
Assay [5] has as its target Neurogenic locus notch homolog protein 2 (Homo sapiens) (UniProt Q04721). Kind of assay: small molecules binding Notch2 protein – biochemical, small-molecule microarray, 635 nm fluorescence, stem cell growth factors, primary screen (AID 1073). The conditions noted are these: higher = more signal.
Assay [6] addresses Pro-neuregulin-1, membrane-bound isoform (Homo sapiens) (UniProt Q02297). Kind of assay: small molecules binding neuregulin-1 protein – biochemical, small-molecule microarray, fluorescence 635/667, psychiatric disease protein project, primary screen (AID 1075).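 Also: score combines 667 nm spot fluorescence with signal to noise.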 The conditions noted are these: NRG1 binding, 635 nm fluorescence, higher = more signal.
The test system of assay [7] is Neuregulin-1 EGF-like domain. Nature of the assay: small molecules binding NRG1 EGF domain – biochemical, small-molecule microarray, 635 nm fluorescence, primary screen (AID 1081).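 Also: binding of the protein to compounds printed on small-molecule microarray slides.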 The conditions noted are these: higher = more signal.
A short description of assay [8]: FRG1 expression reporter modulators in myotubes – cell-based, C2C12 myotubes, firefly/Renilla luciferase, luminescence, FRG1 inhibition for FSHD, primary screen (AID 1084). The note with it: FRG1 promoter luciferase, higher = more signal, called active from +8 up or from −8 down.
The nature of assay [9]: small molecules captured by biotinylated probe aFST – biochemical, small-molecule microarray, fluorescence 635/667, stem cell growth factor project, primary screen (AID 1086).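 Also: score merges 667 nm fluorescence with signal-to-noise of each printed compound spot.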 The conditions noted are these: higher = more signal.
Assay [10] in a line: binders of probe aHhip on microarray, primary screen, stem cell growth factor project, biochemical, small-molecule microarray, fluorescence 635/667 (AID 1087).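 Also: score merges spot fluorescence at 667nm with spot signal to noise ratio.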 The note with it: higher = more signal.
Assay [11] concerns PRMT1 (protein arginine N-methyltransferase 1). Kind of assay: small molecules binding arginine methyltransferase PRMT1 – biochemical, small-molecule microarray, 635 nm fluorescence, primary screen (AID 1088).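 Also: binding of Prmt1 protein to compounds spotted on small-molecule microarray slides.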 The conditions noted are these: higher = more signal.
Assay [12] in a line: growth effects on S. cerevisiae YJM789 – YJM789 clinical isolate, OD600, 24 h, basal, primary screen (AID 1089).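 Also: growth of clinical yeast isolate S. cerevisiae YJM 789 seeded 1000 cells per well; test concentration not given here.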 The conditions noted are these: higher = more signal, called active from +8 up or from −8 down.
Assay [13] can be described thus: S. pombe growth modifiers, basal conditions – strain 972, OD600, 24 h, no modulator, primary screen (AID 1090).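 Also: basal condition with compound alone and no growth modifier present; test concentration not given here.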 The note with it: S. pombe 972 growth, higher = more signal, called active from +8 up or from −8 down.
Assay [14] is described as follows: budding yeast growth modifiers under rapamycin – strain BY4716, OD600, 96 h, primary screen (AID 1091). Also: test concentration not given here. The conditions noted are these: S. cerevisiae BY4716 + rapamycin, higher = more signal, called active from +8 up or from −8 down.
Assay [15] deals with Torsin-1A-interacting protein 2 (Homo sapiens) (UniProt Q8NFQ8). Nature of the assay: small molecules binding lysate-expressed LULL1 – cell lysate, human LULL1 lysate, 635/667 nm fluorescence, primary screen (AID 1092).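 Also: score merges per-feature 667 nm fluorescence with signal-to-noise.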 The conditions noted are these: small-molecule microarray, hLULL1 lysate binding, 635 nm fluorescence; higher = more signal.
Assay [16] is described as follows: optical density change of DRC41 E. coli – strain DRC41, OD650, 24 h, E. coli filamentation project, primary screen (AID 1093).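 Also: MC1000 strain lacking acrAB efflux and sulA so SOS filamentation is blocked; test concentration not given here.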 The note with it: E. coli DRC41 growth, higher = more signal, called active from +8 up or from −8 down.
The nature of assay [17]: probe aLefty2 binding to arrayed compounds – biochemical, biotinylated probe, 635/667 nm fluorescence, primary screen (AID 1094).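 Also: score merges spot fluorescence near 667 nm with spot signal-to-noise ratio.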 The note with it: small-molecule microarray, higher = more signal.
Assay [18] has as its system Noggin (protein binding on small-molecule microarray). Nature of the assay: small molecules binding Noggin protein – biochemical, 635/667 nm fluorescence, primary screen (AID 1095).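 Also: score merges 667 nm feature fluorescence with signal to noise over triplicate slides.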 The note with it: 635 nm fluorescence, higher = more signal.
For assay [19], the target named is Neurogenic locus notch homolog protein 3 (Homo sapiens) (UniProt Q9UM47). Nature of the assay: small molecules binding NOTCH3 protein – biochemical, 635/667 nm fluorescence, primary screen (AID 1096). The note with it: small-molecule microarray, 635 nm fluorescence, higher = more signal.
Assay [20] is described as follows: probe aEGFR binding to arrayed compounds – biochemical, biotinylated probe, 635/667 nm fluorescence, primary screen (AID 1097).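 Also: probe is a biotinylated anti-EGFR antibody binding compounds printed on slides; score combines fluorescence near 667 nm and signal to noise of each spot.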 The note with it: small-molecule microarray, higher = more signal.

Each structure is given as a SMILES string. Active and inactive are the calls of the source.

Chain of Pro-neuregulin-1, membrane-bound isoform (Homo sapiens) (Q02297 whole entry, looked up, the tested form may be a part, canonical isoform): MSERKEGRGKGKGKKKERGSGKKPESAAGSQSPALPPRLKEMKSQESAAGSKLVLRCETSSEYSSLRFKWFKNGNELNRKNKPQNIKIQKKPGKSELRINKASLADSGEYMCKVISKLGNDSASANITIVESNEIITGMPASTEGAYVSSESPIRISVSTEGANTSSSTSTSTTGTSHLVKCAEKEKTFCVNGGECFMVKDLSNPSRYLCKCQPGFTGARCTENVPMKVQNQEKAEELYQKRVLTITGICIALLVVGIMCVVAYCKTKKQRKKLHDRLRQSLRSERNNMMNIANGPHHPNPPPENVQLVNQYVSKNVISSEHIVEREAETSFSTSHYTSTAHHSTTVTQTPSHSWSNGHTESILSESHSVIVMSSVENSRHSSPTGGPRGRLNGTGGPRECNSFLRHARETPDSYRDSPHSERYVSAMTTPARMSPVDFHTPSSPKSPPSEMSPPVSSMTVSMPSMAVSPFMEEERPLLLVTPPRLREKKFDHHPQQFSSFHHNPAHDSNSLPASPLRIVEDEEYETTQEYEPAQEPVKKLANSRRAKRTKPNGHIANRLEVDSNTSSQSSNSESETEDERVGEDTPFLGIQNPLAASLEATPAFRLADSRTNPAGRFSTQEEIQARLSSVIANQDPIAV
Chain of Torsin-1A-interacting protein 2 (Homo sapiens) (Q8NFQ8 whole entry, looked up): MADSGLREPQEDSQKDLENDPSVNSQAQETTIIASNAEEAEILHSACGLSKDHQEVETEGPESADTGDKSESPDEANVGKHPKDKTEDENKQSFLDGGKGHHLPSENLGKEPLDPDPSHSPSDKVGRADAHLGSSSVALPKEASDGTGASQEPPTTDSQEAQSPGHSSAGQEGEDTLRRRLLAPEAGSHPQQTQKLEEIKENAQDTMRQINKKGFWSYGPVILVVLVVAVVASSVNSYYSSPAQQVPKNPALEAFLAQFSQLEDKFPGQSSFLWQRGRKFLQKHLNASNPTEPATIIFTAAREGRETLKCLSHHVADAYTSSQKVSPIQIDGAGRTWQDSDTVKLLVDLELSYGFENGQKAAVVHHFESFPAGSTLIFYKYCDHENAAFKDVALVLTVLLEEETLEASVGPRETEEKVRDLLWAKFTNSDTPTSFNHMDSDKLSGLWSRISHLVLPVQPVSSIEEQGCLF
Chain of Neurogenic locus notch homolog protein 3 (Homo sapiens) (Q9UM47 whole entry, looked up): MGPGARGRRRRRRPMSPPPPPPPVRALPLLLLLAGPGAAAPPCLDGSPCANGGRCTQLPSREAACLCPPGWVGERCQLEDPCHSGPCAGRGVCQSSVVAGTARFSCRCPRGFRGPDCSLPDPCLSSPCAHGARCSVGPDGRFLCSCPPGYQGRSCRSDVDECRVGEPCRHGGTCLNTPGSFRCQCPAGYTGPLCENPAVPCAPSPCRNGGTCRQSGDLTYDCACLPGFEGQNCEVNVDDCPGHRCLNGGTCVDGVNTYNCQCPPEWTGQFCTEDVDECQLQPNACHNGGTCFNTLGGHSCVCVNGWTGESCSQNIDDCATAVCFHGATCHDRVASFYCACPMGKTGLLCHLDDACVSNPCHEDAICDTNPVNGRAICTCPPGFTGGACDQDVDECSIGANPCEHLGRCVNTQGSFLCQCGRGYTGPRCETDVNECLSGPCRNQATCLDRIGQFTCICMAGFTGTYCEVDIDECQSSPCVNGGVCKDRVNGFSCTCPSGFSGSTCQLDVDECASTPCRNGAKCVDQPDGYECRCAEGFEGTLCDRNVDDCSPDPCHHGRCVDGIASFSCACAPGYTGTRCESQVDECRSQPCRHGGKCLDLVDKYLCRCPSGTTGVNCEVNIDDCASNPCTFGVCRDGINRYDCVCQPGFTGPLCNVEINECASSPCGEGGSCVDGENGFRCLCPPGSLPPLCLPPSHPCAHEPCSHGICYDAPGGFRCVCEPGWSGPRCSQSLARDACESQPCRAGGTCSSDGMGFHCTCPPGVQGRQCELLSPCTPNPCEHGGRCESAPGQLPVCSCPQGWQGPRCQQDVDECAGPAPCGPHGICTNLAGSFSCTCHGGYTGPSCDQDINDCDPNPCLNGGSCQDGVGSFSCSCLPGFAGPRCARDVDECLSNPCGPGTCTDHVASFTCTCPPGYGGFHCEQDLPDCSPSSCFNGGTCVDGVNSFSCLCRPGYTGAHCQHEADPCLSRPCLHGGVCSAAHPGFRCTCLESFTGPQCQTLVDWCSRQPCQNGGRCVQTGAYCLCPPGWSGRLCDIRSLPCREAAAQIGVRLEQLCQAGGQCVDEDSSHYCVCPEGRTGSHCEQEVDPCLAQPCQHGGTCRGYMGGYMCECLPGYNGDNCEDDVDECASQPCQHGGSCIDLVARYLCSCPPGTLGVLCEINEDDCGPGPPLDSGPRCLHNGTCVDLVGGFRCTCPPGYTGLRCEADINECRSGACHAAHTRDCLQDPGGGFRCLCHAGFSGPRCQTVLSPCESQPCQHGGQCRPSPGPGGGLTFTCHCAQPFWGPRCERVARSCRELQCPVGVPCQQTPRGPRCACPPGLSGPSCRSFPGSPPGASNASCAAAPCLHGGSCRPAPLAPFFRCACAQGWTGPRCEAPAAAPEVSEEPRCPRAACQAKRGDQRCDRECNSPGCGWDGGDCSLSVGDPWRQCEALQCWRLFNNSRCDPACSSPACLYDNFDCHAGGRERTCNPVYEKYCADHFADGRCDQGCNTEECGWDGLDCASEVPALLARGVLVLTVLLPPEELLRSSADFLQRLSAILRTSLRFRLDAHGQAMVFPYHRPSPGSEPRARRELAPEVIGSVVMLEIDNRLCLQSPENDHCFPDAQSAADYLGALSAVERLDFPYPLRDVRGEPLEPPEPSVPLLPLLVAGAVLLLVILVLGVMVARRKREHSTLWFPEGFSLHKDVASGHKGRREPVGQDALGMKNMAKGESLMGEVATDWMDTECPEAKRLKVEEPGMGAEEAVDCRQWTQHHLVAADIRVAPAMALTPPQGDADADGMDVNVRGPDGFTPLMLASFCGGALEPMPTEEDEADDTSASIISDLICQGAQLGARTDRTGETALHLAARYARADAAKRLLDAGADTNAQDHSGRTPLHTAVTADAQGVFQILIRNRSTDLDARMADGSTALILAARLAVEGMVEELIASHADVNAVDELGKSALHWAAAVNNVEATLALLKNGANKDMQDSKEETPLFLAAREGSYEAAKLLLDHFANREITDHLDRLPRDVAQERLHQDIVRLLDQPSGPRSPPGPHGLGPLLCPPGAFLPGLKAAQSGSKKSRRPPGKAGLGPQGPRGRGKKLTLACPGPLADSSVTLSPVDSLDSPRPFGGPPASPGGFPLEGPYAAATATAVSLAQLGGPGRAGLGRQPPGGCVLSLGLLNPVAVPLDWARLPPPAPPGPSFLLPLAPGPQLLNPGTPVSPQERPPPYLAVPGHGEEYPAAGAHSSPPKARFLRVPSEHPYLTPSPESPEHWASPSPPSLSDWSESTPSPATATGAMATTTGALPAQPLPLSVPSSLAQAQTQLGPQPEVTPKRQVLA

As to `C=CCN(Cc1ccccc1)C(=O)C(c1cccs1)N(CCOCCO)C(=O)/C=C\C(=O)O` (stereo not given), the composite z-score was 0.713 in assay [1]; -1.43 in assay [2]; -0.203 in assay [3]; -0.873 in [4]; -1.04 in assay [5]; -0.353 in [6]. The composite z-score is -0.421 in assay [7]; -1.59 in assay [9]; -0.341 in assay [10]; -0.785 in assay [11]; 1.2 in assay [15]; -0.0555 in assay [17]. In addition, the results for the composite z-score in assay [18], in [19] and in assay [20] were -2.41, -1.7 and -0.329, respectively. In addition, the z-score in [8] is 0.919 (inactive); in [12], -2.16 (inactive); in assay [13] it was 0.0374 (inactive); in [14] it was -1.01 (inactive); in [16], 2.25 (inactive).

Consider `COCCOC(=O)N1C(=O)[C@@]2(c3cc(C#CC4(O)CCCCCC4)ccc31)[C@H](c1ccc(O)cc1)N1[C@H](c3ccccc3)[C@H](c3ccccc3)OC(=O)[C@H]1[C@@H]2C(=O)Nc1nc2ccccc2s1`, for which the composite z-score is 1.87 in assay [1]; 0.186 in [2]; -0.045 in assay [3]; 0.769 in [4]; 1.15 in assay [5]; 1.15 in [6]. For the same molecule, the composite z-score in assay [7] amounted to 1.02; in [9] it was 2.31; in [10] it was 0.468; in [11], 1.35; in assay [15] it was 3.08; in assay [17] it was 1.04. In addition, the results for the composite z-score in [18], in [19] and in assay [20] were 1.59, 1.1 and 0.292, respectively. For the same molecule, the z-score in assay [8] was 1.41 (inactive); in assay [12], 0.861 (inactive); in assay [13], -0.0153 (inactive); in assay [14] it was 0.383 (inactive); in assay [16], -0.369 (inactive).

As for `OC([C@@H]1CC(c2ccccc2)=NO1)[C@H]1CC(c2ccccc2)=NO1` (stereo not given in full), the composite z-score in assay [1] was 0.0787; in [2], -0.141; in [3] it was -0.0634; in assay [4], 0.287; in assay [5], 0.178; in assay [6], -0.0896. Moreover, the composite z-score in assay [7] is 0.563; in assay [9] it was 0.227; in [10] it was 0.0024; in assay [11] it was -0.629; in assay [15] it was 0.299; in assay [17] it was -0.0748. The results for the composite z-score in [18], in assay [19] and in assay [20] were 0.281, -0.158 and 0.0655, respectively. In addition, the z-score in assay [8] is 0.364 (inactive); in [12], 0.784 (inactive); in assay [13], -0.786 (inactive); in assay [14], 1.55 (inactive); in assay [16], 2.52 (inactive).

For `N#Cc1ccc(NN2C(C(O)c3c(F)cccc3Cl)C=CC3C(=O)N(c4ccccc4)C(=O)C32)cc1` (stereo not given), the composite z-score came out at 0.394 in assay [1]; 0.187 in assay [2]; 0.199 in [3]; 0.63 in [4]; 1.69 in [5]; 1.97 in assay [6]. Besides, the composite z-score in assay [7] was determined as 0.456; in assay [9] it was 1.18; in assay [10], 0.0053; in assay [11] it was 1.19; in assay [15] it was 3.53; in assay [17], 0.222. Further, the composite z-score in [18] was -0.109; in assay [19], 1.06; in [20], -0.244. The z-score was -1.14 (inactive) in assay [8]; 0.432 (inactive) in assay [12]; 1.62 (inactive) in [13]; 2.48 (inactive) in assay [14]; -0.62 (inactive) in [16].

Turning to `COc1cc2c(cc1OC)CN(C(=O)[C@@H]1[C@H]3C(=O)O[C@H](c4ccccc4)[C@H](c4ccccc4)N3[C@H](c3ccc(O)cc3)[C@@]13C(=O)Nc1ccc(C#CC4(O)CCCCCC4)cc13)CC2`, the composite z-score is -1.38 in [1]; 0.75 in assay [2]; -0.0197 in assay [3]; 0.763 in [4]; 1.18 in assay [5]; 1.73 in assay [6]. Moreover, the composite z-score was 1.35 in assay [7]; 0.0629 in assay [9]; -0.274 in assay [10]; 1.55 in [11]; 3.46 in assay [15]; -0.232 in assay [17]. Moreover, the composite z-score in assay [18] is 1.59; in assay [19], 1.08; in [20], 0.0685. The z-score is 0.651 (inactive) in [8]; 0.739 (inactive) in [12]; -0.0727 (inactive) in assay [13]; 0.257 (inactive) in [14]; 0.395 (inactive) in assay [16].

Values taken from PubChem BioAssay.
